Source: PubChem
Most compounds without a hit are left out; they make up all but 9.9% or so of the library.
SW480 rereplic: inducers of DNA re-replication in SW480 colon cancer cells | 340,000 tested, 1.8% active | SW480 DNA re-replication, Hoechst DNA content imaging, 48 h | Potency, µM (top dose mostly 46.1 µM), most hits filed as activators | AID 624297; note: nearly all actives have a fitted effect of over 55% in size
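Readout is total intensity of Hoechst-stained nuclei, excited at 405 nm and collected at 500-530 nm. Compound treatment lasted 48 hr at 37 C in 5% CO2 before staining.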
IL-1B inflam inh: blocks inflammasome-driven IL-1 beta release; THP-1 LPS/ATP IL-1B secretion, AlphaLISA, 16 h; hits give low values; activity change, % at 57.5 µM; 360,000 tested, 4.7% active; in the data active = activity change below about -50%; inconclusive = mostly about -30% to -49%
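Secreted IL-1B measured by AlphaLISA bead assay after 16 h compound exposure of THP-1 cells; compounds (final up to 57.5 uM) added 1 h before LPS (250 ng/mL) and ATP (1.25 mM) stimulation; lower signal means less secretion.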
KB-V1 cytotox: kills drug-selected multidrug resistant KB-V1 cells; KB-V1 MDR cells viability, CellTiter-Glo, 72 h; Potency, µM (top dose mostly 46.1 µM), actives largely listed as cytotoxic; 400,000 tested, 3.4% active; AID 1347076; note: nearly all actives have a fitted effect of over 60% in size
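KB-V1 MDR subline cells in DMEM (phenol-red free, 10% FBS) exposed to compounds in qHTS concentration series for 72 h at 37 degrees C. Viability read by CellTiter-Glo luminescence; concentration-effect curves fitted after normalization and correction.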
KB-3-1 tox: kills parental KB-3-1 adenocarcinoma cells; KB-3-1 viability, CellTiter-Glo ATP luminescence, 72 h; AID 1347075; 400,000 tested, 1.4% active; Potency, µM (top dose mostly 46.1 µM), actives largely listed as cytotoxic; note: nearly all actives have a fitted effect of over 60% in size
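Here the drug-naive KB-3-1 line serves as comparator for MDR sub-line selectivity; cells received compound titrations, 72 h at 37 °C, then CellTiter-Glo readout.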
MCF10A rerep: DNA re-replication induction in MCF 10a cells. 350,000 tested, 2.9% active. Potency, µM (titrated, usually from 46.1 µM), usual class: activators. MCF 10A DNA re-replication, Hoechst nuclear intensity, 48 h. AID 624296; note: nearly all actives have a fitted effect of over 50% in size
Hits are given with their value; n = inactive; u = inconclusive; x = no result given; + = active, no number; [ ] = another dose, or the depositor's remark. Unless noted, calls come from the whole dose curve; as a rule, active = well fitted curve in the direction sought with a large enough effect; inconclusive = small, poorly fitted or top-dose-only effect, or another doubt; inactive = no such curve, though single readings can be large; an effect the other way counts as inactive or inconclusive.

SMILES	SW480 rereplic	IL-1B inflam inh	KB-V1 cytotox	KB-3-1 tox	MCF10A rerep
Cc1nc2c(sc3nc4c(cc32)COC(C)(C)C4)c(=O)n1CC(=O)NCc1ccco1	u	n	u	5.2µM	u
CCCCc1c(-c2ccc(F)cc2F)ncn1CCc1ccccc1OC	x	-71	u	u	x
O=S(=O)(NC1c2cccc3cccc(c23)C1Sc1ncccn1)c1ccccc1 (centres undefined)	n	n	n	n	u
COc1ccc(OC)c(-c2cc(C(=O)Nc3c(C)n(C)n(-c4ccccc4)c3=O)no2)c1	n	u	23.1µM	n	n
Cn1nc(C(=O)Nc2ccccc2Cl)cc1C(=O)Nc1ccccc1Cl	n	-55	n	n	u
Cc1cc(C)cc(NC(=O)N2CCCN(Cc3c(F)cccc3Cl)CC2)c1	n	u	n	n	u
O=C(NCCN1CCOCC1)C1CCN(c2ncnc3c2sc2cccc(F)c23)CC1	n	n	n	n	n
COc1ccc2ccccc2c1-c1sc(Nc2ccccc2)n[n+]1-c1ccc(F)cc1	u	-78.1	n	n	n
CCN=C1S/C(=C/c2ccc(-c3ccc(F)cc3)o2)C(=O)N1CC	u	n	n	n	8.2µM
COc1ccccc1C(CNC(=O)c1ccco1)N1CCCC1 (centres undefined)	n	n	n	n	n
Cc1nn(CC(C)C)c2sc(C(=O)NC3CC(C)(C)NC(C)(C)C3)cc12	u	n	n	n	n
COC(=O)Cc1ccc(NC(=S)N2CCN(CCO)CC2)cc1	n	n	n	n	n
Cc1ccc(S(=O)(=O)CCN2CCC(n3cccc3)CC2)cc1	n	-59	n	n	n
c1ccc(CN2C3=NCCN3c3ccccc32)cc1	u	n	n	n	n
O=C(NCc1ccc(F)cc1F)[C@@H]1CCCN1C(=O)[C@@H]1CCCN1C(=O)c1cccs1	x	n	n	n	x
CC(C)OC(=O)c1c(NC(=O)c2cccs2)sc2c1CCCC2	n	n	n	n	16µM
Cc1ccc(C(c2cccc(Br)c2)c2c(C)[nH]c3ccccc23)s1 (centres undefined)	x	x	n	n	x
CCCCC[C@H](C)N1C[C@H](COCc2ccccc2)Oc2cc(N3CC[C@@H](N(C)C)C3)ccc2S1(=O)=O	x	-63.6	u	u	x
Cc1ccc(OCCn2c(NC(=O)c3ccco3)nc3ccccc32)cc1	n	n	u	u	u
CCCCN1C(=O)C(=O)N(CC(=O)c2ccc3c(c2)CCCC3)C1=O	n	n	u	n	n
Clc1ccccc1Cn1cccc1C1=NC(Cc2ccccc2)CO1 (centres undefined)	x	x	n	n	x
COc1ccc2nc(NC(=O)C3CCN(S(=O)(=O)c4cccnc4)CC3)sc2c1	n	n	n	n	n
Nc1cc(Cl)ccc1C(=O)OCC(=O)N1CCCCCC1	n	u	n	n	u
CCN1CCN(c2cc(C)c3cc(NC(=S)N4CCOCC4)ccc3n2)CC1	16µM	n	n	n	u
NS(=O)(=O)c1ccc(CNC(=S)NCc2ccc(F)cc2)cc1	n	+	n	n	n
SMILES	SW480 rereplic	IL-1B inflam inh	KB-V1 cytotox	KB-3-1 tox	MCF10A rerep
Nc1ccccc1Nc1cc(-c2ccccc2)[nH]n1	n	-94	u	n	u
CCCCCc1ccc(OCCCC[n+]2cccc(C)c2)c(CCCCC)c1	u	-96	n	9.2µM	u
COc1ccccc1/C=C1\C=Cc2ccccc21	x	x	n	n	x
Cc1ccc(NC(=S)N(C)Cc2cn(C)c3ccccc23)cc1	n	n	21µM	n	u
CCCCCCCCCCCCCCCCC(C(=O)O)C(O)(CC(=O)O)C(=O)O (centres undefined)	n	x	x	x	30µM
CCOC(=O)/C(=N/Nc1ccc(OC)cc1)N1CCCc2ccccc21	n[9.22 µM]	-53.0	n	n	n
O=C(Nc1ccc(F)cc1)N(Cc1cccs1)Cc1cc2cc3c(cc2[nH]c1=O)OCO3	n	u	u	n	u
CCN1/C(=C/c2ccc3cc(C)ccc3[n+]2CC)Sc2ccccc21	n	-99.9	n	1.64µM	n
Cn1nc(C(F)(F)F)c2cc(NC(=O)OCc3ccc(C(C)(C)C)cc3)sc21	n	-87	n	n	15µM
CN1CCN(C(=O)c2ccccc2NC(=O)c2ccccc2)CC1	n	n	n	n	n
CN(C)C(CNC(C(=O)Nc1ccc([N+](=O)[O-])cc1Br)c1ccccc1)c1ccccc1 (centres undefined)	n	-73.4	n	n	n
